Measured values: PubChem BioAssay AID1508625 (Wald Lab, School of Medicine, Case Western Reserve …, 2021)

Experiment: enhancers of NK cell killing of ovarian tumor cells, primary screen, imaging, OVCAR3, primary NK cells, calcein-AM imaging (AID 1508625);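 further: compound given to NK cells 16 h before adding targets at 1.5 to 1 ratio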
Conditions: OVCAR3 lysis by primary NK cells, at 5 µM; z-score: measured here: robust Z-score, single-point normalisation

## COc1ccc(-c2ccc3c(N)c(C(=O)Nc4ccc(Br)cc4)sc3n2)cc1
  corrected activity, negative = more killing: -3.35%
  z-score: -1

## CCOC(=O)Cc1ccc(N(Cc2ccccc2)S(=O)(=O)c2cc(C)ccc2C)cc1
  corrected activity, negative = more killing: -11.3%
  z-score: -3.06

## C#CCN1C(=O)C(O)(CC(=O)c2cccc3ccccc23)c2ccccc21 (stereo not drawn)
  corrected activity, negative = more killing: -5.41%
  z-score: -2.06

## O=C(Nc1cccc2ccccc12)ON=Cc1ccc(F)cc1
  corrected activity, negative = more killing: -4.41%
  z-score: -1.4
